Assay results as given in PubChem BioAssay (NCI).
This is part of a sample that, as a whole, favours compounds with a hit. Of some 83,000 tested, about 20% had one in any assay.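 Cell lines were cultured in 96-well plates, exposed to a single compound concentration, and assessed for percent growth 48 hours later.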 The source made the active and inactive calls. How the source made its calls: active means growth percent below 10; inactive means the rest.

Assays:
Assay in all cases: NCI-60 one-dose screen, 48 h (100 = growth as untreated, 0 = no growth, -100 = all killed)
Conditions in all cases: 10 µM
[1] = system: SR leukemia
[2] = system: RPMI-8226 leukemia
[3] = system: OVCAR-8 ovarian
[4] = system: OVCAR-5 ovarian
[5] = system: OVCAR-4 ovarian
[6] = system: SK-OV-3 ovarian
[7] = system: OVCAR-3 ovarian
[8] = system: HS 578T breast
[9] = system: NCI/ADR-RES ovarian
[10] = system: T-47D breast
[11] = system: BT-549 breast
[12] = system: MDA-MB-435 melanoma
[13] = system: SW-620 colon
[14] = system: MCF7 breast
[15] = system: HCT-116 colon
[16] = system: HCC-2998 colon
[17] = system: KM12 colon

Measured: growth

CC(C)(C)OC(=O)CC(S(=O)(=O)c1ccccc1)S(=O)(=O)c1ccccc1
active: [13] -63.9%
inactive: [1] 77.9% | [2] 99.3% | [3] 101% | [4] 98.8% | [5] 107% | [6] 101% | [7] 48.3% | [8] 102% | [9] 107% | [10] 67.1% | [11] 108% | [12] 100% | [14] 97% | [15] 82.5% | [16] 106% | [17] 99.6%

Cn1cnc([N+](=O)[O-])c1/C=C1\Oc2ccc(Br)cc2C1=O
active: [2] 4.16%
inactive: [1] 33.9% | [3] 77.8% | [4] 105% | [5] 103% | [6] 89.9% | [7] 99.7% | [8] 103% | [9] 101% | [10] 98.1% | [11] 95.8% | [12] 78% | [13] 82.6% | [14] 47.9% | [15] 56.9% | [16] 101% | [17] 93.9%

CCOC(=O)c1cc(C(=O)c2ccc(OC)c(OC)c2)n2ccncc12
inactive: [1] 78.5% | [2] 88.3% | [3] 94.9% | [4] 124% | [5] 104% | [6] 64.2% | [7] 108% | [8] 102% | [9] 96.9% | [10] 78.8% | [11] 84.5% | [12] 104% | [13] 100% | [14] 79.6% | [15] 93.3% | [16] 101% | [17] 101%

COC(=O)C1(O)NC(=C(C#N)C#N)C(C#N)=C1C(=O)c1ccc(OC)c(OC)c1 (stereo not drawn)
inactive: [1] 89.7% | [2] 90.1% | [3] 92% | [4] 111% | [5] 118% | [6] 98.6% | [7] 107% | [8] 95.9% | [9] 106% | [10] 98.6% | [11] 89.1% | [12] 104% | [13] 97.9% | [14] 95.4% | [15] 90.9% | [16] 117% | [17] 105%

CC(=O)[C@H]1CC[C@]2(C)[C@@H]1CC[C@@H]1[C@@]3(C)CC(CCC#N)(CCC#N)C(=O)C(C)(C)[C@@H]3CC[C@]12C
inactive: [1] 101% | [2] 107% | [3] 106% | [4] 88.5% | [5] 87.2% | [6] 103% | [7] 107% | [8] 90.5% | [9] 90.5% | [10] 91.2% | [11] 103% | [12] 92.4% | [13] 88.8% | [14] 90.1% | [15] 96% | [16] 100% | [17] 94.5%

OCCn1cccn1
inactive: [1] 101% | [2] 98.2% | [3] 116% | [4] 107% | [5] 117% | [6] 104% | [7] 104% | [8] 111% | [9] 97.5% | [10] 102% | [11] 110% | [12] 102% | [13] 101% | [14] 116% | [15] 110% | [16] 97.1% | [17] 102%

O=C(Nc1ccc2c(O)cc(S(=O)(=O)O)cc2c1)c1ccc([N+](=O)[O-])cc1
inactive: [1] 60.9% | [2] 92.9% | [3] 88.9% | [4] 101% | [5] 103% | [6] 82.7% | [7] 104% | [8] 103% | [9] 100% | [10] 86% | [11] 94.3% | [12] 106% | [13] 100% | [14] 96.3% | [15] 94.1% | [16] 108% | [17] 97.2%

COc1ccc(Cl)cc1Nc1nc(C(F)(F)F)ccc1C(=O)N/N=C/c1cc(OC)c(OC)c(OC)c1
active: [8] -11.3% | [9] 0.977% | [16] 8.93%
inactive: [1] 14.1% | [2] 23% | [3] 53.2% | [4] 62.4% | [5] 23.7% | [6] 34.9% | [7] 10.2% | [10] 29.7% | [11] 15.9% | [12] 37.1% | [13] 16.7% | [14] 17.8% | [17] 30.6%

CC(=O)Nc1ccc2c(c1)C(=O)c1cccc(C(=O)O)c1-2
inactive: [1] 123% | [2] 105% | [3] 106% | [4] 103% | [5] 108% | [6] 108% | [7] 118% | [8] 109% | [9] 107% | [10] 99.3% | [11] 117% | [12] 102% | [13] 99.8% | [14] 105% | [15] 105% | [16] 102% | [17] 120%

COc1ccc2c(c1)C(=O)/C(=C/c1cccc(OCC(=O)c3ccc([N+](=O)[O-])cc3)c1)CO2
inactive: [4] 57.3% | [5] 74% | [6] 90.7% | [7] 58.4% | [10] 50.3% | [12] 24.4%
active: [1] -64.1% | [2] -50.5% | [3] 2.15% | [8] -26.8% | [9] -29.2% | [11] -34.5% | [13] -89% | [14] -35.9% | [15] -74.2% | [17] -87.9%

O=c1[nH]c(=O)n(C2C[C@H](O)[C@@H](CO)O2)cc1C(F)(F)F (stereo partly drawn)
inactive: [1] 91.9% | [2] 97.5% | [3] 103% | [4] 103% | [5] 114% | [6] 109% | [7] 117% | [8] 124% | [9] 102% | [10] 95.3% | [11] 105% | [12] 102% | [13] 114% | [14] 102% | [15] 106% | [16] 108% | [17] 115%

O=c1oc2c(cc1-c1ccc(F)cc1)C(O)Oc1ccccc1-2 (stereo not drawn)
active: [12] 3.53%
inactive: [1] 58.1% | [2] 90.8% | [3] 100% | [4] 96.2% | [5] 90.6% | [6] 105% | [7] 80.4% | [8] 16.6% | [9] 54.5% | [10] 87.4% | [11] 87.6% | [13] 45.4% | [14] 55.2% | [16] 48.6% | [17] 45.3%

CC1C(=NC(=O)c2cnccn2)C(C)C(c2ccc(Cl)cc2)NC1c1ccncc1 (stereo not drawn)
inactive: [1] 126% | [2] 69.1% | [3] 88.3% | [4] 103% | [5] 122% | [6] 94.4% | [7] 113% | [8] 125% | [9] 90.3% | [10] 78% | [11] 95.4% | [12] 96.9% | [13] 111% | [14] 91.3% | [15] 73.6% | [16] 115% | [17] 95.8%

Cc1ccc(NCCN(C)CC(C)O)c2c(=O)c3ccccc3sc12 (stereo not drawn)
inactive: [2] 19% | [3] 33.9% | [4] 61.8% | [5] 59.9% | [6] 54.9% | [7] 66.7% | [8] 55.2% | [9] 44.7% | [10] 85.2% | [11] 84.4% | [12] 30% | [13] 23.6% | [14] 20% | [15] 18.5% | [16] 15.4% | [17] 44.9%
active: [1] 2.49%

NC1=NC(c2ccc(Cl)cc2)C2=C(N1)/C(=C/c1ccc(Cl)cc1)CCC2 (stereo not drawn)
active: [2] -12.4% | [12] -0.458% | [15] -72.1% | [16] -31.1% | [17] 2.3%
inactive: [1] 20.8% | [3] 41.2% | [4] 112% | [5] 76.1% | [6] 80.6% | [7] 39.1% | [8] 100% | [9] 92.9% | [10] 102% | [11] 79% | [13] 18.9% | [14] 33.2%

Cc1ccc(C)c(COc2cc(NC(=O)c3ccc4c(c3)OCO4)ccc2N(C)S(C)(=O)=O)c1
inactive: [1] 13.2% | [2] 24.9% | [3] 24.9% | [4] 30.7% | [5] 29.7% | [11] 27.5% | [13] 28.7% | [14] 11.1%
active: [6] -21% | [7] -20.6% | [8] -32.9% | [9] -5.26% | [10] 8.82% | [12] -15% | [15] -34.1% | [16] -41.5% | [17] -10.9%

C[C@@H](C[C@H](CCO)c1ccccc1)c1ccc2ccccc2c1
inactive: [6] 23.8%
active: [1] -41.4% | [2] -18.8% | [3] -39% | [4] -69% | [5] -81% | [7] -88% | [8] -9.29% | [9] -60.5% | [10] -58.3% | [11] -86.1% | [12] -75.3% | [13] -26.5% | [14] -63% | [15] -94.3% | [16] -82.9% | [17] -42.3%

NS(=O)(=O)c1ccc(Br)cc1
inactive: [1] 106% | [2] 108% | [3] 105% | [4] 97.6% | [5] 104% | [6] 80.8% | [7] 114% | [8] 110% | [9] 97.7% | [10] 84.7% | [11] 87.6% | [12] 105% | [13] 112% | [14] 94% | [15] 81.4% | [16] 108% | [17] 99.5%
